Among all 86,000 compounds or so, about 1,400 (1.6%) were called active. Rule as the data show it: active = inhibition above about 50%; inactive = the rest. The entries come from a sample that favours actives as a whole.
target: Estrogen receptor (Homo sapiens) (UniProt P03372); test: blockers of SRC-1 peptide recruitment to ERα – biochemical, TR-FRET, ERα LBD, estradiol-bound, primary screen (AID 629); settings: TR-FRET ER-alpha LBD / SRC-1 peptide, at 25.6 µM, active compounds read high;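 also: 0% = receptor plus peptide control and 100% = peptide only without receptor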
Sequence (P03372 whole entry, looked up, the tested form may be a part): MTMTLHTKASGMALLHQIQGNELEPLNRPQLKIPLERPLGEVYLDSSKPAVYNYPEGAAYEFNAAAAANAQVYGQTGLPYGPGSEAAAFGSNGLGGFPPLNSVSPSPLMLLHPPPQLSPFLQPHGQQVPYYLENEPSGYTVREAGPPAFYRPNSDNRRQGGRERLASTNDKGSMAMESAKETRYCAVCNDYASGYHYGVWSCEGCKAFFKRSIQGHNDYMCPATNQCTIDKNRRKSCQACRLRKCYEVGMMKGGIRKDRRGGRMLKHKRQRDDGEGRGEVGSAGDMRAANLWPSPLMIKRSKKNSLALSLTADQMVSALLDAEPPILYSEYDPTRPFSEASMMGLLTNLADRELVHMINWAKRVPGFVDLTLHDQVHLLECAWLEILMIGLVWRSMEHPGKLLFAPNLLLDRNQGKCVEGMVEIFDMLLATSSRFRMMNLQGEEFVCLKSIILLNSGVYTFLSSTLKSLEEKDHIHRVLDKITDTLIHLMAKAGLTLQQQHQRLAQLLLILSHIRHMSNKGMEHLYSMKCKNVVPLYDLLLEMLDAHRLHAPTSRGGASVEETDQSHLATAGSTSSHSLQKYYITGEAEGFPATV

inhibition, inactive:
CCCNC(=O)CN(Cc1ccccc1F)S(=O)(=O)c1ccc(C)cc1 5.89%
Cc1cc(C)c2c(n1)nn1c(-n3ccnc3)cc(C)nc21 4.13%
CC(C)CCNC(=O)CC1C(=O)N(Cc2ccccc2)C(C)c2nc3ccccc3n21 (centres undefined) -8.13%
Cc1cc(NC(=O)CSc2nc(C(C)C)nc3sc4c(c23)CCC(C)C4)no1 (centres undefined) -14.6%
CCc1nnc(NC(=O)CSc2nc3ccccc3c(=O)n2CCCOC)s1 14.8%
CN(Cc1ccccc1)C(=O)COc1ccccc1 21%
NC(=O)C1(N2CCCCC2)CCN(C2CC(=O)N(Cc3ccc(N4CCCC4=O)cc3)C2=O)CC1 (centres undefined) -9.78%
COc1ccc(C(=O)Cc2cnn(-c3ccccc3)c2)c(O)c1 -7.1%
Cn1c(=NC(=O)CSCC(=O)N2CCOCC2)sc2ccccc21 -10.2%
Cc1cc(C)nc(N2CCN(c3ncnc4c3oc3ccccc34)CC2)n1 16.1%
CCOC(=O)N1CCN(C(=O)c2n[nH]c(=O)c3ccccc23)CC1 -4.02%
COCCCn1c(SCC(=O)Nc2ccccc2)nnc1-c1ccncc1 -1.59%
N#CCSc1nc2ccccc2c(=O)n1-c1ccccc1 1.7%
CC(C)(C)C(=O)Cn1c(NCCO)nc2ccccc21 -7.55%
O=C1CCCc2nn(-c3ccccc3)nc21 -5.5%
Cc1nnc(SC(C)C(=O)Nc2ccc(S(=O)(=O)NC3CCCCC3)cc2)s1 (centres undefined) 21.6%
COc1ccccc1N1CCN(C(=O)c2cn(-c3ccccc3)nc2-c2cccnc2)CC1 0.39%
CC1(c2ccccc2Cl)NC(=O)N(CC(=O)NC(=O)NCc2ccco2)C1=O (centres undefined) 9.78%
CCN(CC)CC(=O)c1c[nH]c2ccc(OC)cc12 -8.61%
COCCCn1c2nc3ccccc3nc2c2c(=O)n(Cc3ccc(Cl)cc3)c(C)nc21 22.2%
CCOc1ccc(-c2nnc(-c3ccco3)o2)cc1 -0.96%
O=C(Cn1nnc(-c2ccc3c(c2)OCO3)n1)NCc1ccco1 41.7%
Cc1cccc(N2CCN(C(c3ccc(N(C)C)cc3)c3nnnn3C(C)(C)C)CC2)c1C (centres undefined) 1.11%
CC(=O)NC1=NN(C(C)=O)C(C)(c2ccc(Cl)s2)S1 (centres undefined) 2.57%
COc1nc(NC2CCCCC2)nc(N2CCCCCC2)n1 6.7%
COc1ccc(CNC(=O)c2cc3c(=O)n4ccccc4nc3n(CC3CCCO3)c2=N)cc1 (centres undefined) 3.23%
CCC(C)n1[nH]c(=O)c2c(C)cc(C)nc21 (centres undefined) -1.94%
COc1ccccc1NC(=O)/C=C/C(N)=O 13%
COc1ccc(S(=O)(=O)N/N=C\c2ccc(OC)c(COc3ccc(C)cc3[N+](=O)[O-])c2)cc1 17.7%
O=C(NCc1ccccc1)[C@@H]1CSC2c3ccccc3C(=O)N21 (some centres undefined) 6.25%
Cc1cc(C)c2c(n1)nn1c(N3CCOCC3)cc(C)nc21 10.7%
Cc1nc2sc(C(c3ccco3)N3CCOCC3)c(O)n2n1 (centres undefined) -24%
Cc1ccc(CN(C(=O)c2sc3ccccc3c2Cl)C2CCS(=O)(=O)C2)cc1 (centres undefined) 6.88%
C=CCn1c(CC(=O)Nc2cccc(OC)c2)nnc1SCC(=O)NC1CCCCC1 -5.03%
CNc1nc(SC)nc(N(C#N)CC(=O)OC)n1 -12.1%
O=C(c1cccc(F)c1)N1CCC(O)(c2cccnc2)CC1 1.95%
CCOc1ccc2cc(C#N)c(SCC(=O)OC)nc2c1 17.3%
Cc1nc(NNC(=O)c2ccccc2)cc(-c2ccccc2)n1 -1.45%
CN(C)c1ccnc2sc3c(=O)n(-c4ccc(Cl)cc4)cnc3c12 42.5%
CC1(C)CCc2nc(SCc3ccccc3)c(C#N)cc2C1 -2.01%
CC(C)n1c(-c2cccs2)nc2ccccc21 -8.49%
CCc1nc(N2CCN(c3nc(C)cc(C)n3)CC2)c2oc3ccccc3c2n1 49.1%
Cc1cnc(C(=O)OCC(=O)Nc2ccc(Cl)cc2Cl)cn1 -9.26%
Cc1ccccc1NC(=O)c1ccccc1 -4.17%
CC(=O)C1=C(C)NC(C)=C(C(C)=O)C1c1cn(-c2ccccc2)nc1-c1cccs1 -18.1%
CCc1nc2oc3ccccc3c(=O)c2c(=O)n1Cc1ccc(OC)cc1 21%
CC(C)(C)c1cc(=O)n2c(nc3ccccc32)[nH]1 11.3%
Cc1cc(C(=O)OC(C)C(=O)Nc2cccc(S(=O)(=O)N3CCOCC3)c2)c(C)o1 (centres undefined) 0.74%
Cc1ccc(C(=O)COc2cccc(NC(=O)c3ccco3)c2)cc1 6.84%
CCn1c(=O)c(=O)n(CC)c2cc(S(=O)(=O)N3CCc4ccccc43)ccc21 -5.41%
CN(c1ccc(C(=O)NCc2ccccn2)cc1)S(C)(=O)=O -0.26%
O=c1nc2s/c(=C\c3ccco3)c(=O)n2nc1Cc1ccccc1 28.7%
COc1ccc(-c2nnc(SCc3cccnc3)o2)cc1 -6.1%
O=C(Cc1ccccc1)n1nc(-c2ccccc2)nc1NCc1ccco1 -2.71%
COc1ccc(-c2nc3ccccc3n2CCC(C)C)cc1OC 0.74%
Cc1ccc(-n2c(SCC(=O)Nc3ccc4c(c3)OCO4)nnc2-c2ccccn2)cc1 -7.91%
O=C(CSc1nc2cccnc2n1Cc1ccccc1)N1CCc2ccccc21 34.4%
Cc1cccc(C(=O)Nc2ccccc2N2CCN(c3ccc(F)cc3)CC2)c1 -12.2%
COC(=O)c1cccc(N(C(=O)c2ccco2)C(C(=O)NC2CCCC2)c2ccco2)c1 (centres undefined) -14.6%
CC1CCCCC1NC(=O)C1CCCN1S(=O)(=O)c1cccc2nsnc12 (centres undefined) 11.2%
O=S(=O)(Cc1cc(Sc2ccccc2)nc(-c2ccccc2)n1)c1ccccc1 -0.05%
CCCC(C)n1[nH]c(=O)c2c(C)cc(C)nc21 (centres undefined) -5.08%
FC(F)(F)c1nnc2sc(-c3ccco3)nn12 2.64%
CCNCc1cc2cc(C)ccc2[nH]c1=O 5.96%
COC(=O)/C(NC(C)=O)=C(\C)c1ccc(Cl)cc1 -8.11%
COc1ccc(S(=O)(=O)NCc2ccc(C(=O)N(C)Cc3ccco3)cc2)cc1 2.78%
COC(=O)c1ccccc1NC(=O)CN(Cc1ccc(Cl)cc1)S(C)(=O)=O 5.73%
CCc1nnc(NC(=O)CCC(=O)NCc2ccccc2OC)s1 -1.4%
CCC(c1nnnn1C(C)(C)C)N(Cc1cc2cccc(C)c2n2nnnc12)C1CCCC1 (centres undefined) -3.95%
O=C(NCc1ccco1)c1cc(-c2cccnc2)nc2ccc(Cl)cc12 10.8%
Cc1nc(C)c(C(=O)Nc2cccc(C)c2C)o1 23.7%
CSc1ccc(S(=O)(=O)NC2CCCCC2)cc1 6.27%

inhibition, active:
CNC(=O)c1c(NC(=O)c2ccc(S(=O)(=O)N3CCOCC3)cc2)sc2c1CCC2 94.5% [fluorescence artefact?]
N#Cc1c(NC(=O)CSc2nc3ccccc3c(=O)n2Cc2ccco2)sc2c1CCCC2 61.9% [fluorescence artefact?]
COc1cc(OC)c(C(=O)Nc2ccc(N(C)C)cc2)cc1OC 63.9% [fluorescence artefact?]
O=c1/c(=C/c2ccc(CNS(=O)(=O)c3ccccc3)o2)sc2n1CCN=2 51.2% [fluorescence artefact?]
COc1ccc(-n2c(SCC(=O)Nc3sc4c(c3C#N)CCCC4)nnc2-c2ccc(O)cc2)cc1 78.5% [fluorescence artefact?]
O=C(c1cc2c(s1)CCC2)N1CCN(c2ccccc2)CC1 67.9% [fluorescence artefact?]
Oc1c(C(c2ccccn2)N2CCOCC2)ccc2cccnc12 (centres undefined) 70% [fluorescence artefact?]
Cc1ccc(OCC(=O)Nc2ccc(-c3nnc(-c4ccco4)o3)cc2)cc1 63.7% [fluorescence artefact?]
COc1ccc(-n2c(SCC(=O)Nc3ccc4c(c3)OCO4)nnc2C(C)N2CCCCC2)cc1 (centres undefined) 55.2%
COc1ccc(N2CCN(C(=O)CSc3nc4cc(OC)c(OC)cc4cc3C#N)CC2)cc1 51.1% [fluorescence artefact?]
CC1CCc2c(sc(NC(=O)c3ccc(Cn4cc(Br)cn4)o3)c2C(N)=O)C1 (centres undefined) 50.6%
CCOC(=O)N1CCN(C(c2cccnc2)c2ccc3cccnc3c2O)CC1 (centres undefined) 53.3% [fluorescence artefact?]
Cc1nc2c(c(=O)n1Cc1ccco1)c1nc3ccccc3nc1n2Cc1ccccc1 79.5%
c1ccc(-c2cc(-c3nnc4sc(-c5ccccn5)nn34)[nH]n2)cc1 54.2% [fluorescence artefact?]
O=C(CN1CCN(S(=O)(=O)/C=C/c2ccccc2)CC1)NC(=O)NCc1ccco1 55% [fluorescence artefact?]
Cc1cccc(NC(=O)Cn2cc(C(=O)c3ccco3)c3ccccc32)c1 52.3%
Cc1ccc2c(c1)sc1ncc(NC(=O)c3ccccc3)c(=O)n12 53.5% [fluorescence artefact?]

— PubChem BioAssay AID629 (Emory University Molecular Libraries Screening Center, 2007)
